MOR-DOR ag: OPRM1-OPRD1 heterodimerization agonism; cells, luminescence; actives 0.3% (n = 340,000); activation, % at 9.3 µM; AID 504326; P35372+P41143; in the data active = activation above about 18%;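 also: 0% = vehicle-treated cells and 100% = reference agonist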
HTR5A ag ctr: activates human HTR5A in OPRM1-OPRD1 agonist counter-screen; actives 0.61% (n = 340,000); HTR5A agonist assay, luminescence, cell-based; P47898; activation, % at 9.3 µM; in the data active = activation mostly above about 9.5%, no sharp cut-off; inactive = mostly below about 7.6%;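 also: 0% = cells with vehicle only and 100% = reference agonist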
HTR5A inv ag: inverse agonist of human HTR5A in OPRM1-OPRD1 counter-screen; HTR5A cell line, luminescence, inverse agonism; inhibition, % at 9.3 µM; actives 0.083% (n = 340,000); AID 504634; in the data active = inhibition mostly above about 23%, no sharp cut-off; inactive = mostly below about 18%;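 also: 0% = cells with DMSO and 100% = no-cell wells with DMSO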
HTR2A ag: agonists of mouse serotonin 5-HT2A receptor (HTR2A). actives 0.66% (n = 360,000). activation, % at 7.6 µM. P35363. CHO-K1 mHTR2A beta-arrestin complementation, luminescence; percent of 30 µM serotonin response;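 active = activation above a run cutoff, the mean activation of all tested compounds plus 3 SD, cut at about 14% in these data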;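 also: 0% = plate median of compound wells and 100% = 30 µM serotonin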
Target sequence (P35363 whole entry, looked up): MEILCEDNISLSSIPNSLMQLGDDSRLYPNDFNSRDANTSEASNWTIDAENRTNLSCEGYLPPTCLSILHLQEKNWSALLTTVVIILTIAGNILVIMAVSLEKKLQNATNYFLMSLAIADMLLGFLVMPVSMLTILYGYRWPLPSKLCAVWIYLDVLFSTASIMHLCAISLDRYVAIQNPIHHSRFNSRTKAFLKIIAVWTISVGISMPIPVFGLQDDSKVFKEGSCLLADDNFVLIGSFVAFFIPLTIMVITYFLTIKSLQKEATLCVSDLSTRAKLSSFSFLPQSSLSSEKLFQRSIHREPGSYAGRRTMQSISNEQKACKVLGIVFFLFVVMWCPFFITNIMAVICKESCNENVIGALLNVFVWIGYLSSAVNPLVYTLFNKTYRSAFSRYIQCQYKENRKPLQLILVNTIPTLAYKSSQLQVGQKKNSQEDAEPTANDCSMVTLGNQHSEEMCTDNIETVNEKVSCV
OPRM1-OPRD1 inv: inverse agonist of human OPRM1-OPRD1 heterodimerization; inhibition, % at 9.3 µM; actives 0.21% (n = 340,000); cell-based MOR-DOR heterodimer luminescence, inverse agonism; P35372+P41143; in the data active = inhibition above about 22%, passing the limit was not always enough;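 also: 0% = cells with DMSO and 100% = wells without cells with DMSO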
OPRM1 ag: OPRM1 agonism in mouse HTR2A counterscreen | shares compounds with HTR2A ag | U2OS OPRM1 beta-arrestin PathHunter, luminescence; DMSO 0%, DAMGO 9.3 µM 100% | actives 5.3% (n = 2,300) | activation, % at 9.3 µM;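 active = mean activation above the mean of DMSO-only wells plus 3 SD, cut at about 0.5% in these data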
m5-HT2A ag conf: confirmation of mouse HTR2A serotonin receptor agonists; actives 19% (n = 2,300); shares compounds with HTR2A ag; CHO-K1 PathHunter beta-arrestin recruitment, luminescence; DMSO 0%, 30 µM serotonin 100%; activation, % at 7.6 µM; AID 624381;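 active = mean activation across triplicates above the hit threshold derived in the original primary screen, cut at about 15% in these data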
* = called active by the depositor; · = no result given. Only some compounds are listed: those with a hit (about 1.6% of all), similar ones and a draw of the others.

SMILES	MOR-DOR ag	HTR5A ag ctr	HTR5A inv ag	HTR2A ag	OPRM1-OPRD1 inv	OPRM1 ag	m5-HT2A ag conf
CCOc1ccccc1CNCCc1ccc2c(c1)OCO2	-2.7	-4.2	15.4	52.7*	12.4	-0.3	25.1*
O=C(Cc1ccccc1)N1CCN(Cc2ccc(Cl)cc2)CC1	0.1	-1.4	5.3	1.5	-0.2	·	·
COc1ccc(C(c2nnnn2-c2c(C)cccc2C)N2CCC3(CC2)C(=O)NCN3c2ccccc2)cc1 (stereo not given)	·	·	·	-4.4	·	·	·
c1ccc2c(N3CCNCC3)cccc2c1	-1.1	5.6	-20.0	-5.5	5.7	·	·
COc1ccc(OC(=O)N(C)C[C@@H]2OCc3ccccc3-c3c(n(C)c4ccccc34)C(=O)N([C@H](C)CO)C[C@@H]2C)cc1	·	·	·	-1.2	·	·	·
O=[N+]([O-])c1ccccc1CNCCc1c[nH]c2ccccc12	-2.4	9.2	-33.9	2.4	11.1	·	·
O=C(Cc1ccccc1)N1CCN(Cc2c[nH]c3ccccc23)CC1	2.5	2.3	-21.0	22.3*	-12.8	-0.5	10.0
CCCN1CCC[C@@H]2Cc3[nH]ncc3C[C@H]21	-1.6	0.5	-1.7	42.0*	8.4	-0.5	170.5*
CC12CN3CC(c4ccccc4)(CN(C1)C31CCCCC1)C2=O	-1.0	-0.2	4.3	16.4*	4.2	-0.3	-0.2
CN(Cc1cccc(-c2ccncc2)c1)C(=O)Oc1ccc([N+](=O)[O-])cc1	·	·	·	2.3	·	·	·
c1ccc2nc(N3CCNCC3)ccc2c1	-0.5	2.6	-9.2	50.6*	2.6	-0.6	38.1*
COc1ccc(OCC(=O)N2CCN(Cc3c[nH]c4ccccc34)CC2)cc1	1.7	0.6	-27.7	25.5*	-9.7	-0.6	16.1*
Cn1cccc1CN1CCN(C(=O)COc2ccccc2)CC1	-0.8	0.8	-16.5	-3.8	4.3	·	·
c1ccc2c(CCNCc3ccc4c(c3)OCO4)c[nH]c2c1	0.1	5.2	2.3	29.7*	-0.7	-0.4	38.1*
Cc1cccc(C)c1OP(N)(=O)Oc1c(C)cccc1C	0.7	-4.8	12.7	17.8*	-3.5	-0.7	-2.1
Oc1cc2c(cc1CN1CCN(c3ccccc3)CC1)CCC2	2.1	-0.9	-21.5	-4.6	-13.5	·	·
OC(CNCCc1c[nH]c2ccccc12)C(F)(F)F (stereo not given)	-3.6	-1.3	3.5	-2.6	17.6	·	·
CNCCc1c[nH]c2ccccc12	·	·	·	32.1*	·	-0.6	15.9*
CCc1ccc(CNCCc2c[nH]c3ccccc23)cc1	1.4	5.8	-19.6	16.1*	-6.8	-0.4	9.0
Cc1nn(Cc2ccccc2)c(C)c1C(=O)NCc1ccccc1F	-3.3	-4.6	12.7	-4.3	15.4	·	·
C[C@H](CO)N1C[C@H](C)[C@@H](CN(C)C(=O)Oc2ccc3ccccc3c2)OCc2cn(nn2)CCCC1=O	·	·	·	-0.3	·	·	·
Cc1ccc(C(O)(C(=O)OC(C)C)C(O)c2ccccc2)cc1 (stereo not given)	·	·	·	0.4	·	·	·
C=C(C)CC1(CC)C(=O)NC(=S)NC1=O	·	·	·	-4.0	·	·	·
Clc1ccccc1CNCCc1c[nH]c2ccccc12	·	·	·	22.8*	·	1.1*	50.9*
CN1CCc2cc(O)cc3c2[C@H]1Cc1ccc(O)c(O)c1-3	1.4	-1.0	-9.2	56.5*	-7.7	0.2	151.6*
SMILES	MOR-DOR ag	HTR5A ag ctr	HTR5A inv ag	HTR2A ag	OPRM1-OPRD1 inv	OPRM1 ag	m5-HT2A ag conf
CC12CN3CC(C)(CN(C1)P3(=O)Oc1ccccc1)C2=O (stereo not given)	0.3	0.9	-30.0	-4.0	-1.9	·	·
O=S(=O)(c1ccccc1)N1Cc2ccccc2-n2nncc2C1	·	·	·	4.3	·	·	·
O=C(C1CCCCC1)N1Cc2ccccc2-n2nncc2C1	·	·	·	0.2	·	·	·
O=c1[nH]c2ccccc2n1C1CCN(C(c2cccs2)c2nnnn2-c2ccc3c(c2)OCCO3)CC1 (stereo not given)	·	·	·	14.5*	·	·	17.1*
CCC1(CCC(C)C)C(=O)NC(=O)N(c2ccccc2)C1=O (stereo not given)	·	·	·	0.6	·	·	·
COc1ccc(-n2nnnc2C(c2cccc3ccccc23)N2CCC3(CC2)C(=O)NCN3c2ccccc2)cc1 (stereo not given)	·	·	·	4.3	·	·	·
CC(N)Cc1c[nH]c2c1ccc1ccccc12 (stereo not given)	-2.0	4.6	-17.1	-8.8	9.3	·	·
Cc1nn(Cc2ccccc2)c(C)c1C(=O)O	-2.1	3.1	-4.2	15.4*	10.6	0.6*	6.3
Cc1ccccc1CN1CCN(C(=O)Cc2ccccc2)CC1	-1.9	-1.1	2.8	16.9*	9.7	-0.6	1.4
COc1c(OP2(=S)OCC(C)(C)CO2)cnn(C2CCCCC2)c1=O	·	·	·	-2.6	·	·	·
Cc1ccc(S(=O)(=O)N2Cc3cc(N4CCOCC4)ccc3-n3nncc3C2)cc1	·	·	·	4.0	·	·	·
c1ccc(C2(NC3=NCCO3)CCCCC2)cc1	·	·	·	1.7	·	·	·
COc1ccccc1CNCCc1cccc(Cl)c1	·	·	·	43.1*	·	-0.5	20.6*
COc1cc(C[C@@H](C)N)c(OC)cc1I	-1.1	2.2	-6.4	60.8*	6.2	-0.3	26.3*
Fc1ccc(CNCCc2ccc3c(c2)OCO3)cc1	-1.7	3.1	8.5	3.7	9.5	·	·
O=c1[nH]c2ccccc2n1C1CCN(C(c2ccccc2OC(F)(F)F)c2nnnn2-c2ccc3c(c2)OCCO3)CC1 (stereo not given)	·	·	·	15.5*	·	·	11.3
O=C1NCN(c2ccccc2)C12CCN(C(c1nnnn1-c1ccc3c(c1)OCCO3)C1CC1)CC2 (stereo not given)	·	·	·	-6.2	·	·	·
CC(C)(C)n1nnnc1C(c1cccc2ccccc12)N1CCC2(CC1)C(=O)NCN2c1ccccc1 (stereo not given)	·	·	·	-1.5	·	·	·
c1ccc(CNCCc2c[nH]c3ccccc23)cc1	0.8	11.5	-18.6	40.5*	-4.0	-0.7	20.2*
O=C(COc1ccccc1)N1CCN(Cc2c[nH]c3ccccc23)CC1	-1.4	15.1	-38.4	15.8*	7.6	-0.3	7.1
O=P(CN1CCN(c2ccccc2)CC1)(N1CCCCC1)N1CCCCC1	-1.0	0.6	-22.5	14.5*	6.1	-0.5	19.6*
COc1ccc(C(=O)C2CCCN(CC3CCCCC3)C2)cc1OC (stereo not given)	·	·	·	-8.0	·	·	·
COc1cccc(CN2CCN(C(=O)Cc3ccccc3OC)CC2)c1	-0.7	1.3	-4.8	19.4*	3.7	0.0	9.7
COc1ccc(CCNCc2ccccc2F)cc1OC	-2.8	-6.8	-37.1	17.5*	16.0	-0.6	5.6
CCCN1CCc2cc(O)cc3c2[C@H]1Cc1ccc(O)c(O)c1-3	7.2	2.3	-8.1	48.5*	-38.9	-0.1	171.0*
COc1ccc(N2C(=O)/C(=C/c3ccc(OC)c(OC)c3)C(=O)NC2=S)cc1	-3.0	0.2	-0.8	2.2	14.2	·	·
COc1ccccc1CNCCc1ccc(F)cc1	-1.5	2.1	-8.0	31.6*	8.7	-0.5	8.8
COc1ccc(N2C(=O)/C(=C/c3ccc(C)o3)C(=O)NC2=S)c(OC)c1	-2.1	0.7	-12.5	22.9*	10.9	-0.6	-4.2

Assay outcomes: PubChem BioAssay, The Scripps Research Institute Molecular Screening Center
